Measured values reported in PubChem BioAssay.
The source made the active and inactive calls.

Experiments:
[1] = target: NADPH oxidase 5 (Homo sapiens) (UniProt Q96PH1); experiment: compounds shifting NOX5 Amplex Red fluorescence – cell-based, HEK293-NOX5, NOX inhibitor project, primary screen (AID 1161); conditions: HEK293-NOX5, ionomycin, 45 min, higher = more signal
[2] = compound effects on lung adenocarcinoma cell viability – A549, calcein-AM fluorescence, 48 h, basal, profiling panel (AID 1162); conditions: higher = more signal; further: test concentration not given here
[3] = compound effects on differentiated 3T3-L1 adipocyte viability – cell-based, 3T3-L1 adipocytes, calcein-AM fluorescence, 48 h, basal, profiling panel (AID 1163); conditions: 3T3-L1 adipocytes viability, higher = more signal; further: test concentration not given here
[4] = compound effects on hepatocellular carcinoma cell viability – HepG2, calcein-AM fluorescence, 48 h, basal, profiling panel (AID 1164); conditions: higher = more signal; further: test concentration not given here
[5] = compound effects on multiple myeloma cell viability – MM1S, calcein-AM fluorescence, 48 h, basal, profiling panel (AID 1165); conditions: higher = more signal; further: test concentration not given here
[6] = calcein-AM signal in unstimulated myeloma cells – cell-based, calcein-AM fluorescence, 48 h, PK04 Diversity Set, profiling panel (AID 1166); conditions: RPMI8226 myeloma viability, higher = more signal;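 further: cells grown under basal conditions without added stimulus; test concentration not given here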
[7] = JC-1 mitochondrial signal, unstimulated HepG2 cells – cell-based, JC-1 fluorescence, 24 h, 100 nL compound, profiling panel (AID 1167); conditions: HepG2 mitochondrial potential, higher = more signal; further: test concentration not given here
[8] = JC-1 mitochondrial signal, unstimulated adipocytes – cell-based, JC-1 fluorescence, 3T3-L1 adipocytes, 24 h, 100 nL compound, profiling panel (AID 1168); conditions: JC-1 mitochondrial fluorescence, higher = more signal, called active from +8 up or from −8 down; further: test concentration not given here
[9] = JC-1 mitochondrial signal, unstimulated myeloma cells – cell-based, JC-1 fluorescence, RPMI8226, 24 h, 100 nL compound, profiling panel (AID 1169); conditions: JC-1 mitochondrial potential fluorescence, higher = more signal; further: test concentration not given here
[10] = JC-1 mitochondrial signal, unstimulated MM1S myeloma – cell-based, JC-1 fluorescence, 24 h, 100 nL compound, profiling panel (AID 1170); conditions: MM1S mitochondrial potential, higher = more signal; further: test concentration not given here
[11] = resazurin metabolic signal in A549 cells – cell-based, resazurin fluorescence, 24 h, PK04 Diversity Set, profiling panel (AID 1171); conditions: A549 viability, higher = more signal, called active from +8 up or from −8 down; further: test concentration not given here
[12] = resazurin metabolic signal in HepG2 cells – cell-based, resazurin fluorescence, 24 h, PK04 Diversity Set, profiling panel (AID 1172); conditions: HepG2 viability, higher = more signal; further: test concentration not given here
[13] = budding yeast growth changes without added modifier – OD600, strain BY4716, 24 h, basal condition, primary screen (AID 1173); conditions: S. cerevisiae BY4716 growth, OD600, 24 h; higher = more signal, called active from +8 up or from −8 down
[14] = viability profiling in MM1S myeloma cells – cell-based, resazurin fluorescence, basal, 24 h, PK04 Diversity Set, profiling panel (AID 1174); conditions: higher = more signal, called active from +8 up or from −8 down; further: test concentration not given here
[15] = target: Dihydroorotate dehydrogenase (quinone), mitochondrial (Plasmodium falciparum (isolate 3D7)) (UniProt Q08210); experiment: inhibition of P. falciparum DHODH – biochemical, C-terminal His tag, absorbance 600 nm, primary screen (AID 1175); conditions: PfDHODH enzyme, DCIP absorbance 600 nm; higher = more signal, called active from +8 up or from −8 down;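 further: recombinant parasite enzyme with a five histidine tag at its C terminus; test concentration not given here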
[16] = growth modulation of vineyard yeast isolate – strain RM11-1a, OD600, basal, 24 h, primary screen (AID 1177);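 further: cultures grown under basal conditions with no added stressor; test concentration not given here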; conditions: S. cerevisiae RM11-1a growth, OD600, 24 h; higher = more signal, called active from +8 up or from −8 down
[17] = growth of efflux-deficient E. coli DRC39 – strain DRC39, OD650, 24 h, E. coli filamentation inducers, primary screen (AID 1178);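 further: growth measured as culture turbidity by optical density at 650 nm; test concentration not given here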; conditions: E. coli DRC39 acrAB, higher = more signal, called active from +8 up or from −8 down
[18] = growth of efflux-deficient E. coli DRC39 – strain DRC39, OD650, 48 h, E. coli filamentation inducers, primary screen (AID 1179);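 further: screen aims at cell division blockers that make cells filament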; conditions: E. coli DRC39 delta-acrAB growth, higher = more signal, called active from +8 up or from −8 down
[19] = viability profiling in RPMI8226 myeloma cells – cell-based, resazurin fluorescence, basal, 24 h, PK04 Diversity Set, profiling panel (AID 1180); conditions: higher = more signal;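 further: RPMI8826 multiple myeloma cell line at 5000 cells per well; test concentration not given here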
[20] = target: E3 ubiquitin-protein ligase XIAP (Homo sapiens) (UniProt P98170); experiment: small molecules binding XIAP protein – biophysical, small-molecule microarray, fluorescence 635 nm, primary screen (AID 1181); conditions: higher = more signal;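 further: score merges 667 nm emission and signal to noise over triplicate slides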
Sequence of E3 ubiquitin-protein ligase XIAP (Homo sapiens) (P98170 whole entry, looked up): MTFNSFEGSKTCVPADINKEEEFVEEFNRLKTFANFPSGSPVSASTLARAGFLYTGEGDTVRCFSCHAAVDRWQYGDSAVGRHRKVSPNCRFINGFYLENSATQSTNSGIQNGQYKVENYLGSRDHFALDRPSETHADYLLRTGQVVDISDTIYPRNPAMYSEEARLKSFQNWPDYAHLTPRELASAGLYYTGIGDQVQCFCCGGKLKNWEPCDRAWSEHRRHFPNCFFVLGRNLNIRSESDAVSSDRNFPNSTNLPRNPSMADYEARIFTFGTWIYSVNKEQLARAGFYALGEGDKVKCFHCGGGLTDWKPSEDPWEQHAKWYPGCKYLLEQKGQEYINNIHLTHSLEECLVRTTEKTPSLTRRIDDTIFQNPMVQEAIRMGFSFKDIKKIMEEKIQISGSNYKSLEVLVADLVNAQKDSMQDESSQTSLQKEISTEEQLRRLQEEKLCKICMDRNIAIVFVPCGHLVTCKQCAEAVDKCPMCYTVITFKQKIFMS

Sequence of Dihydroorotate dehydrogenase (quinone), mitochondrial (Plasmodium falciparum (isolate 3D7)) (Q08210 whole entry, looked up): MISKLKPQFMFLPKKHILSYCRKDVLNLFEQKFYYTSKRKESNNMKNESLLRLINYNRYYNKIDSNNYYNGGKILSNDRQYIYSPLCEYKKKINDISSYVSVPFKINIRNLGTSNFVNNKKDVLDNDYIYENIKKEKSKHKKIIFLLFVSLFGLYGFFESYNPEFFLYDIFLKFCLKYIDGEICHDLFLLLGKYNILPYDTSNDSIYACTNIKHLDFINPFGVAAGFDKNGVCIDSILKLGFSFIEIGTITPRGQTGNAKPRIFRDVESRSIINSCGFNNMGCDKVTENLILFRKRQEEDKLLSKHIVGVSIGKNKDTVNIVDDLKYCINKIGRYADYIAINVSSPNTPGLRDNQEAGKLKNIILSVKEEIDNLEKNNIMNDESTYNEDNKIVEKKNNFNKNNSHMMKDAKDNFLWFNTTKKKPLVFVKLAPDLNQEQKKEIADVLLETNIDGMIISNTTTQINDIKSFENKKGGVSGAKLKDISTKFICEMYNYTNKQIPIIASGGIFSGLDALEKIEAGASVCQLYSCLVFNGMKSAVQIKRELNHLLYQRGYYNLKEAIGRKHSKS
Sequence of NADPH oxidase 5 (Homo sapiens) (Q96PH1 whole entry, looked up): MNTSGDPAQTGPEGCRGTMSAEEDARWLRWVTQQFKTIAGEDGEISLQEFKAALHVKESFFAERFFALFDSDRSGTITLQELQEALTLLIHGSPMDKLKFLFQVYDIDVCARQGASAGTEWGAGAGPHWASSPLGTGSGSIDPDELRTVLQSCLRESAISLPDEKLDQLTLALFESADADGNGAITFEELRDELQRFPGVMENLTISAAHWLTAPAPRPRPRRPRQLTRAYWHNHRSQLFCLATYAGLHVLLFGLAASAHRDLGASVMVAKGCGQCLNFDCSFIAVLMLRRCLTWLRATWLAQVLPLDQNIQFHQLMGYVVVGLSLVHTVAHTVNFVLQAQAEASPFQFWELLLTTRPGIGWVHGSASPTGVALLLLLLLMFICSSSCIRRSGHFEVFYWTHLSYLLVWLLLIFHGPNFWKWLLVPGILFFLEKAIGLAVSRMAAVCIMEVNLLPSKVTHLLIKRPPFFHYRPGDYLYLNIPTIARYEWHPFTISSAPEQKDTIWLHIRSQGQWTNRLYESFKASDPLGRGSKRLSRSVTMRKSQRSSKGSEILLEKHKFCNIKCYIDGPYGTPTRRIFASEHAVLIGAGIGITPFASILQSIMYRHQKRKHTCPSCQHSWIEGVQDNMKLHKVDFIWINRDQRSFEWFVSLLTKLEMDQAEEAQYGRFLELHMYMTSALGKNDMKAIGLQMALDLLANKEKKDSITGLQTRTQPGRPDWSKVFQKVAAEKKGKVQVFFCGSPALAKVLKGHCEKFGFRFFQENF

Row | Structure (SMILES) | z-score [1] | z-score [2] | z-score [3] | z-score [4] | z-score [5] | z-score [6] | z-score [7] | z-score [8] | z-score [9] | z-score [10] | z-score [11] | z-score [12] | z-score [13] | z-score [14] | composite z-score [15] | z-score [16] | z-score [17] | z-score [18] | z-score [19] | composite z-score [20]
1 | COc1ccc([Si](C)(C)[C@H]2[C@H](CC(=O)N(CCO)Cc3ccccc3)O[C@@]3(C(=O)N(Cc4ccc(N5CCOC5=O)cc4)c4ccccc43)[C@@H]2C)cc1 | 1.34 | -0.832 | 1.17 | -0.721 | -0.931 | 0.17 | 1.51 | 0.647 (inactive) | -1.19 | 0.188 | -1.36 (inactive) | -0.292 | -0.693 (inactive) | -1.98 (inactive) | 0.374 (inactive) | 2.73 (inactive) | 1.42 (inactive) | 1.29 (inactive) | -2.8 | 0.144
2 | C=C(/C(=C/C[C@H](OC(C)=O)c1cccc(OCCO)c1)c1cc(C(=O)OC)ccc1OC)C(C)C | -1.06 | 1.75 | 0.911 | 0.454 | -0.181 | 0.587 | 1.66 | 1.91 (inactive) | 0.00485 | 0.343 | 3.57 (inactive) | 1.97 | -1.63 (inactive) | 1.92 (inactive) | -0.569 (inactive) | -1.29 (inactive) | 2.48 (inactive) | 1.67 (inactive) | 1.87 | 0.0479
3 | O=C1N(CCS(=O)(=O)c2ccccc2)Cc2ccccc2[C@@H]2OC(c3ccc(OCCCO)cc3)=N[C@]12Cc1ccccc1 | 1.01 | -1.08 | 2.11 | 0.288 | -0.0623 | -0.222 | 0.194 | 0.401 (inactive) | -1.11 | -0.693 | -0.77 (inactive) | 0.309 | 1.72 (inactive) | -0.739 (inactive) | 0.913 (inactive) | 4.1 (inactive) | 2.25 (inactive) | 1.05 (inactive) | -0.384 | -0.121
4 | Cc1ccc(S[C@]2(C(=O)NC3CC3)CC(=O)N(Cc3ccccc3C(F)(F)F)[C@@H]2c2ccc(CO)cc2I)cc1 | 1.21 | 0.243 | 0.421 | -0.4 | -2.65 | -2.11 | 1.44 | 0.525 (inactive) | -0.513 | -0.93 | 0.149 (inactive) | 0.436 | -8 (inactive) | -1.93 (inactive) | -2.6 (inactive) | -2.07 (inactive) | 0.413 (inactive) | 0.303 (inactive) | -1.84 | -0.29
5 | Cc1ccc(S[C@]2(C(=O)NCC(C)C)CC(=O)N(C(C)C)[C@@H]2c2ccc(CO)cc2)cc1 | 0.137 | -0.0169 | 2.25 | -1.49 | 0.623 | -0.954 | 0.34 | -0.446 (inactive) | 0.134 | 0.381 | 0.443 (inactive) | -0.784 | 0.225 (inactive) | 1.13 (inactive) | -0.052 (inactive) | -1.24 (inactive) | 1.49 (inactive) | 0.719 (inactive) | 0.687 | -0.0481
6 | NC(=O)NCC#Cc1ccc2c(c1)[C@]1(C(=O)N2)[C@H](c2ccc(OCCO)cc2)N2[C@H](c3ccccc3)[C@H](c3ccccc3)OC(=O)[C@H]2[C@@H]1C(=O)Nc1nc2ccccc2s1 | 1.16 | 0.0942 | 1.17 | -0.348 | -0.285 | 1.55 | -3.12 | 2.65 (inactive) | -0.999 | -1.68 | 0.641 (inactive) | 0.0219 | 1.44 (inactive) | 1.33 (inactive) | -0.212 (inactive) | 3.21 (inactive) | 0.606 (inactive) | 0.681 (inactive) | 1.2 | -0.0398
7 | COCCOC(=O)N1C(=O)[C@@]2(c3cc(C#CCCO)ccc31)[C@H](c1ccccc1OCCO)N1[C@H](c3ccccc3)[C@H](c3ccccc3)OC(=O)[C@H]1[C@@H]2C(=O)NC[C@H](O)c1ccccc1 | -0.0153 | 2.07 | 0.915 | -0.527 | -0.377 | -1.11 | 0.278 | 1.96 (inactive) | -0.73 | -1.3 | 1.56 (inactive) | 1.43 | -0.769 (inactive) | 0.716 (inactive) | -0.375 (inactive) | -0.404 (inactive) | 2.24 (inactive) | 2.23 (inactive) | 0.433 | -0.0446
8 | C=C[C@H](OC)[C@@H](OC(=O)Nc1ccc(OC)cc1)c1ccc(OC)c(O)c1 | -2 | 0.29 | 0.922 | -0.737 | 0.478 | 0.294 | -0.638 | 1.02 (inactive) | 0.756 | 0.206 | 0.304 (inactive) | 0.895 | -1.01 (inactive) | 1.12 (inactive) | 0.465 (inactive) | 0.0923 (inactive) | 1.89 (inactive) | 1.29 (inactive) | 1.15 | 0.0073
